This is part of a sample that, as a whole, favours compounds with a hit. Of some 79,000 tested, about 15% had one in any assay. A number with no mark means an inactive call. Active and inactive are the calls of the source. Rule as the data show it: active = growth inhibition above about 70%; inactive = the rest.
Key:
[1] = NCI Yeast Anticancer Drug Screen. Data for the rad50 strain (AID 155);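 also: 0% = growth of vehicle-only cultures of the same strain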; conditions: S. cerevisiae rad50 strain growth inhibition, hits give high values
Method in brief: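 Readout: growth inhibition relative to vehicle-treated cultures. Compound exposure was carried out in a genetically defined yeast strain deficient in DNA damage repair.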

[2] = NCI Yeast Anticancer Drug Screen. Data for the mec2-1 strain (AID 157); conditions: S. cerevisiae mec2-1 strain, hits give high values
Method in brief: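 Vehicle-treated cultures served as reference for growth inhibition of compound-exposed mec2-1 yeast.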

[3] = NCI Yeast Anticancer Drug Screen. Data for the sgs1 mgt1 strain (AID 161);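 also: 0% = growth of cultures given vehicle only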; conditions: S. cerevisiae sgs1 mgt1 strain, hits give high values
Method in brief: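 Inhibition of yeast growth, normalised to vehicle-treated controls, is reported for a strain bearing genetic alterations in DNA damage repair.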

[4] = NCI Yeast Anticancer Drug Screen. Data for the cln2 rad14 strain (AID 165);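 also: 0% = growth equal to vehicle treated cultures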; conditions: S. cerevisiae cln2 rad14 strain, hits give high values
Method in brief: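 Each compound was tested on cln2 rad14 yeast. Inhibition of growth was calculated against vehicle-exposed controls.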

[5] = NCI Yeast Anticancer Drug Screen. Data for the bub3 strain (AID 167); conditions: S. cerevisiae bub3 mutant strain, hits give high values
Method in brief: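 Readout: yeast growth inhibition, expressed relative to vehicle-only wells. The test organism is a mutant strain from a panel with lesions in DNA repair or checkpoint genes.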

[6] = NCI Yeast Anticancer Drug Screen. Data for the mlh1 rad18 strain (AID 175); conditions: S. cerevisiae mlh1 rad18 strain growth inhibition, hits give high values
Method in brief: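 Vehicle-treated cultures served as the reference for growth inhibition in a yeast strain carrying DNA damage repair alterations exposed to each compound.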

[7] = at 5.0 µM (retest, dose inferred, filed as 0.5)
[8] = at 50.0 µM (retest, dose inferred, filed as 5.0)

| SMILES | growth inhibition [1, 7] | growth inhibition [1, 8] | growth inhibition ([1]; at 50.0 µM) | growth inhibition [2, 7] | growth inhibition [2, 8] | growth inhibition ([2]; at 50.0 µM) | growth inhibition [3, 7] | growth inhibition [3, 8] | growth inhibition ([3]; at 50.0 µM) | growth inhibition [4, 7] | growth inhibition [4, 8] | growth inhibition ([4]; at 50.0 µM) | growth inhibition [5, 7] | growth inhibition [5, 8] | growth inhibition ([5]; at 50.0 µM) | growth inhibition [6, 7] | growth inhibition [6, 8] | growth inhibition ([6]; at 50.0 µM) |
| --- | --- | --- | --- | --- | --- | --- | --- | --- | --- | --- | --- | --- | --- | --- | --- | --- | --- | --- |
| O=C1OC(CCCl)(c2ccccc2)CC1CN1CCOCC1 (configuration not stated) | 10% | 81% (active) | 70% (active) | -10% | 90% (active) | 57.9% | -2% | 75% (active) | 59% | 15% | 56% | 41.8% | 30% | 94% (active) | 71.5% (active) | -7% | 91% (active) | 73.6% (active) |
| Cc1occc1C(=S)Nc1ccc(Cl)c(C(=O)OCC(C)C)c1 | 28% | 59% | 61.3% | 19% | 45% | 55.1% | 34% | 71% (active) | 58.8% | 25% | 71% (active) | 57.6% | 30% | 78% (active) | 57.1% | 33% | 73% (active) | 41.3% |
| CCC(CC)COC(=O)c1ccc(O)c(O)c1 | -6% | 91% (active) | 98.8% (active) | -5% | 72% (active) | 99.2% (active) | -2% | 91% (active) | 48.1% | -14% | 98% (active) | 99.1% (active) | 1% | 99% (active) | 99.1% (active) | -6% | 99% (active) | 98.9% (active) |
| COCCCNC(=O)SC | 0% | -2% | -9.65% | 2% | -1% | -22.4% | 3% | 2% | -15.6% | -2% | 0% | 56.6% | 0% | 2% | -6.85% | 0% | -2% | 19.1% |
| Cc1ccc(N=C=C(c2ccccc2)c2ccccc2)cc1 | 12% | 46% | 67.5% | 26% | 39% | 59.3% | 17% | 70% (active) | 65.8% | 9% | 35% | 48% | 28% | 58% | 67.2% | 30% | 77% (active) | 71.2% (active) |
| Cc1cc(NS(=O)(=O)c2ccc(Nc3c4ccccc4nc4c(C(=O)NC(CO)(CO)CO)cccc34)cc2)no1 | -1% | 17% | 75.2% (active) | -5% | -10% | 23.9% | -1% | -3% | -1.6% | -21% | 17% | 71.5% (active) | 0% | -6% | 6.25% | -2% | 19% | 74% (active) |
| NC(CCC(=O)NC(CS(=O)(=O)O)C(=O)O)C(=O)O (configuration not stated) | 1% | 6% | 13.2% | 3% | 2% | 12.8% | 3% | 5% | 79.7% (active) | 3% | 4% | 93.5% (active) | -3% | -6% | 13.4% | -3% | -2% | 85.9% (active) |
| C/C(=N\NC(=S)N1CCN(c2ccccn2)CC1)c1ccccn1 | 46% | 99% (active) | 87.7% (active) | 35% | 100% (active) | 90.2% (active) | 35% | 99% (active) | 89.8% (active) | 21% | 98% (active) | 83.2% (active) | 63% | 100% (active) | 90.1% (active) | 58% | 99% (active) | 88.3% (active) |
| O=C1NC(c2cccc3ccccc23)Nc2ccc(Cl)cc21 (configuration not stated) | 18% | 95% (active) | 74% (active) | 10% | 96% (active) | 84.8% (active) | 5% | 97% (active) | 83% (active) | 12% | 85% (active) | 56.3% | 1% | 96% (active) | 80.6% (active) | 20% | 94% (active) | 77.2% (active) |

Reference: PubChem BioAssay (NCI)
